Ten molecules from PubChem BioAssay (NCATS) can be followed below.

Results filed as inconclusive are left out. The source made the active and inactive calls. Unless noted, the call rests on the fitted dose curve; in most records, active means well fitted curve in the direction sought with a large enough effect; inconclusive means small, poorly fitted or top-dose-only effect, or another doubt; inactive means no such curve, though single readings can be large; an effect the other way counts as inactive or inconclusive.

Experiment [1] can be described thus: P-glycoprotein substrates identified in KB-8-5-11 adenocarcinoma cell line, qHTS therapeutic library screen (AID 1346987). Further: nearly all actives have a fitted effect of over 65% in size. Further: potency means the concentration at half of the fitted maximal effect. As to conditions: KB-8-5-11 (P-gp overexpressing) viability, CellTiter-Glo, 72 h; series mostly up to 44.5 µM. The gist of the method: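 KB-8-5-11, a colchicine-selected P-gp-overexpressing KB-3-1 subline, was grown without colchicine for the assay. Cells were seeded at 500 cells/well, dosed in concentration-response and incubated 72 h at 37 degree C, 5% CO2. Viability was read by CellTiter-Glo luminescence.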
On the technique in general: qHTS replaces the single test concentration by a dilution series.

Experiment [2] deals with Atrial natriuretic peptide receptor 1 (Homo sapiens) (UniProt P16066). Nature of the experiment: Natriuretic polypeptide receptor (hNpr1) antagonism - Pilot screen (AID 1347049; calls by dose curve;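 further: agonist-evoked cGMP luminescence read 20 min after hNppA addition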). As to conditions: hNpr1 cells, antagonist mode cGMP read-out; series mostly up to 57.5 µM. The gist of the method: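 HEK293 cells co-expressing hNpr1 and the GloSensor pGS-40F cGMP luciferase sensor were preloaded with 2% GloSensor reagent for 2 h. Compounds were added for 30 min at room temperature, then cells were stimulated with 0.1 nM hNppA for 20 min before luminescence readout.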
Sequence of Atrial natriuretic peptide receptor 1 (Homo sapiens) (P16066 whole entry, looked up): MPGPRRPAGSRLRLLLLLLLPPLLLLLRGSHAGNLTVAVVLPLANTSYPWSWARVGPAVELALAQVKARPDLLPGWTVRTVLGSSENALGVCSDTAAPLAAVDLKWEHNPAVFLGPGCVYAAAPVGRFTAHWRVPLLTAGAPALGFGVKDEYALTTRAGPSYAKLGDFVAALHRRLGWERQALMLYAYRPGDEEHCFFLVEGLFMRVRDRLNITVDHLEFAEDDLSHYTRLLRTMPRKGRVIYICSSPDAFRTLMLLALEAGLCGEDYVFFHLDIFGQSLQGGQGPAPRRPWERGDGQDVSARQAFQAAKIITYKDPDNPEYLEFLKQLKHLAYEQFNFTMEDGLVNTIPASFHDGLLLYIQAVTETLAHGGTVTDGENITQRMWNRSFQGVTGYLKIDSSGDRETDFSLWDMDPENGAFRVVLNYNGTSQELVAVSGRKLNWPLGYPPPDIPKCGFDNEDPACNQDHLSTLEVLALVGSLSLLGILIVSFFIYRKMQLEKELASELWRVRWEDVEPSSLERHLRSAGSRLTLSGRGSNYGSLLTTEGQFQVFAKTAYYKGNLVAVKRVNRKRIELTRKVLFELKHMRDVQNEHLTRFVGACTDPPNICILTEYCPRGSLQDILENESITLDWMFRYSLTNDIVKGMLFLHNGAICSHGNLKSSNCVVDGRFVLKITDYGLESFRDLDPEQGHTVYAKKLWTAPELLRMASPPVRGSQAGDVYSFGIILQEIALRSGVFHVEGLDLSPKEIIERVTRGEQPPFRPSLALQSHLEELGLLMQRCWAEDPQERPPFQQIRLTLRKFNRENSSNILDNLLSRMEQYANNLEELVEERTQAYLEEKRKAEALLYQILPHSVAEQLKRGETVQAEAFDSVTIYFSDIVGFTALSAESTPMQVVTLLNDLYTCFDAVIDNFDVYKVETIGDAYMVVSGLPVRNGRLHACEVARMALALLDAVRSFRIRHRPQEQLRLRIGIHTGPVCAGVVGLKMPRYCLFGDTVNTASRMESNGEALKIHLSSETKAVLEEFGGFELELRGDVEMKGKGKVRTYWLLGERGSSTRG

Experiment [3] in a line: NS1 protein of Zika virus - qHTS assay to identify small molecule inhibitors in human HEK 293 cells (AID 1347053). Further: nearly all actives have a fitted effect of over 55% in size. The settings on record: HEK293 ZIKV MR766 infection, NS1 TR-FRET, 24 h; series mostly up to 46.1 µM. The essentials: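 HEK 293 cells pretreated with compound for 1 h, then infected with ZIKV MR766 (MOI 0.5) for 24 h at 37 C. NS1 detected by TR-FRET with two anti-NS1 antibodies; normalized to uninfected (0%) and infected (100%) wells.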

Experiment [4] has as its target Tyrosine-protein phosphatase non-receptor type substrate 1 (Homo sapiens) + Leukocyte surface antigen CD47 (Homo sapiens) (UniProt P78324+Q08722). The experiment is described as follows: CD47-SIRPalpha protein protein interaction - LANCE assay qHTS validation (AID 1347057; active means well fitted curve in the direction sought with a large enough effect in the signal ratio, with a control signal flat, not every such curve was filed as active; the % refers to the signal ratio). The settings on record: Recombinant CD47-His / biotin-SIRPalpha, TR-FRET ratio; series mostly up to 38.3 µM. The gist of the method:
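First, His-tagged CD47 and Eu-labelled anti-His antibody met the compound for 30 min; next, site-specifically biotinylated SIRPalpha was added for 30 min; finally streptavidin-APC was added before reading the TR-FRET ratio.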
A general note: Time-resolved FRET reads energy transfer from a long-lived donor to a nearby acceptor.

The target of experiment [5] is Parathyroid hormone/parathyroid hormone-related peptide receptor (Homo sapiens) (UniProt Q03431). Nature of the experiment: qHTS for PTHR1 Agonists: Optimization Screen against the NCGC LOPAC library (AID 1347079).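 Further: GloSensor cAMP luminescence in HEK-293 GP2 cells expressing human PTHR1 with IBMX.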 As to conditions: HEK293 GP2 PTHR1 GloSensor cAMP luminescence, 1 h; series mostly up to 57.1 µM. The gist of the method:
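Agonist readout: GloSensor cAMP luminescence, read after 15 min at room temperature. HEK-293-derived GP2 line carries PTHR1; compounds tested as a titration for 1 hr at 37C in presence of IBMX. M-PTH (1-15) served as control.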

A short description of experiment [6]: qHTS of pediatric cancer cell lines to identify multiple opportunities for drug repurposing: Primary screen for TC32 cells (AID 1347089). Further: nearly all actives have a fitted effect of over 60% in size. The settings on record: TC32 Ewing sarcoma viability, CellTiter-Glo luminescence, 48 h; series mostly up to 45.8 µM. The essentials:
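A viability screen of TC32 cells was run over 48 h, with primary MIPE doses spanning 0.78 nM–46 µM and NPC doses 0.59 nM–46 µM. ATP luminescence (CellTiter-Glo) served as the read-out.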

Experiment [7] can be described thus: qHTS of pediatric cancer cell lines to identify multiple opportunities for drug repurposing: Primary screen for DAOY cells (AID 1347090). Further: nearly all actives have a fitted effect of over 55% in size. As to conditions: DAOY medulloblastoma viability, CellTiter-Glo luminescence, 48 h; series mostly up to 46 µM. The essentials:
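Eight- or eleven-point concentration series, 48 h treatment at 37 degrees C in growth media; readout CellTiter-Glo luminescence. Potency and efficacy were taken from the concentration-response curves.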

A short description of experiment [8]: qHTS of pediatric cancer cell lines to identify multiple opportunities for drug repurposing: Primary screen for SK-N-MC cells (AID 1347093). Further: potency means the concentration at half of the fitted maximal effect. As to conditions: SK-N-MC viability, CellTiter-Glo luminescence, 48 h; series mostly up to 46 µM. The gist of the method:
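Metabolically active cells were quantified by ATP-dependent luminescence (CellTiter-Glo, 15 min at room temperature) following 48 h treatment. Cells had been plated at 500-1,000 per well and settled for 5 h beforehand.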

Experiment [9] is described as follows: qHTS of pediatric cancer cell lines to identify multiple opportunities for drug repurposing: Primary screen for BT-37 cells (AID 1347094). Further: potency means the concentration at half of the fitted maximal effect. As to conditions: BT-37 viability, CellTiter-Glo luminescence, 48 h; series mostly up to 57.3 µM. The gist of the method:
(§1)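 Plated cells (500-1,000 per well, growth media) were allowed to settle for 5 hours, treated with compound dilutions for 48 hours, then lysed with CellTiter-Glo for 15 min at room temperature before luminescence reading.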

Experiment [10] in a line: qHTS of pediatric cancer cell lines to identify multiple opportunities for drug repurposing: Primary screen for NB-EBc1 cells (AID 1347095). The settings on record: NB-EBc1 neuroblastoma viability, CellTiter-Glo luminescence, 48 h; series mostly up to 46 µM. The essentials:
as §1

Experiment [11] in a line: qHTS of pediatric cancer cell lines to identify multiple opportunities for drug repurposing: Primary screen for U-2 OS cells (AID 1347096). Further: nearly all actives have a fitted effect of over 50% in size. As to conditions: U-2 OS viability, CellTiter-Glo luminescence, 48 h; series mostly up to 46 µM. The gist of the method: (§2)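 Cells (500-1,000/well) in growth media were settled 5 h at 37 degrees C, then given compounds for 48 h. Viability was read as CellTiter-Glo luminescence. Primary runs used MIPE at 11 points (0.78 nM-46 µM) and NPC at 8 points (0.59 nM-46 µM); follow-ups used 11 points.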

Experiment [12] can be described thus: qHTS of pediatric cancer cell lines to identify multiple opportunities for drug repurposing: Primary screen for Saos-2 cells (AID 1347097). Further: nearly all actives have a fitted effect of over 40% in size. As to conditions: Saos-2 viability, CellTiter-Glo ATP luminescence, 48 h; series mostly up to 46 µM. The essentials:
as §1

Experiment [13] is described as follows: qHTS of pediatric cancer cell lines to identify multiple opportunities for drug repurposing: Primary screen for NB1643 cells (AID 1347099). Further: nearly all actives have a fitted effect of over 50% in size. The settings on record: NB1643 neuroblastoma viability, CellTiter-Glo luminescence, 48 h; series mostly up to 46 µM. The essentials: as §1
Experiment [14] in a line: qHTS of pediatric cancer cell lines to identify multiple opportunities for drug repurposing: Primary screen for LAN-5 cells (AID 1347100). As to conditions: LAN-5 neuroblastoma viability, CellTiter-Glo luminescence, 48 h; series mostly up to 46 µM. The essentials: as §2
Experiment [15] in a line: qHTS of pediatric cancer cell lines to identify multiple opportunities for drug repurposing: Primary screen for BT-12 cells (AID 1347101). Further: nearly all actives have a fitted effect of over 25% in size. As to conditions: BT-12 viability, CellTiter-Glo luminescence, 48 h; series mostly up to 57.3 µM. The gist of the method:
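Cells (500-1,000/well) rested 5 h, then received compounds for 48 h; metabolically active cells were measured by CellTiter-Glo luminescence. Final concentrations spanned up to 46 µM (MIPE, 11-point) or 0.59 nM-46 µM (NPC, 8-point) in primary screens, 11-point in follow-ups.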

Sequence of Tyrosine-protein phosphatase non-receptor type substrate 1 (Homo sapiens) + Leukocyte surface antigen CD47 (Homo sapiens) (P78324 whole entry, looked up): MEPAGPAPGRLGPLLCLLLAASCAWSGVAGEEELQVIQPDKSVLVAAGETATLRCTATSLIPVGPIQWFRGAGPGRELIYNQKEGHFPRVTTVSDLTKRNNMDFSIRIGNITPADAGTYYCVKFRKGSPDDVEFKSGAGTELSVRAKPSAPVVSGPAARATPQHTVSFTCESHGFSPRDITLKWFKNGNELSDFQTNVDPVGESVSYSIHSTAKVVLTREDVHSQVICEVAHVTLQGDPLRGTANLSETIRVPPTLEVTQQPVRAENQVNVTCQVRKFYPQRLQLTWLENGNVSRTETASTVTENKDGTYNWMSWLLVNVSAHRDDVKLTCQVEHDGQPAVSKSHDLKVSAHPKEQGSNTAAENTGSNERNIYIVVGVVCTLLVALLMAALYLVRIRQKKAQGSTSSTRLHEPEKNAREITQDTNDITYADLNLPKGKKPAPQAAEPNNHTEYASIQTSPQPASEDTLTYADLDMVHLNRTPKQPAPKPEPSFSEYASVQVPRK
Sequence of Tyrosine-protein phosphatase non-receptor type substrate 1 (Homo sapiens) + Leukocyte surface antigen CD47 (Homo sapiens) (Q08722 whole entry, looked up): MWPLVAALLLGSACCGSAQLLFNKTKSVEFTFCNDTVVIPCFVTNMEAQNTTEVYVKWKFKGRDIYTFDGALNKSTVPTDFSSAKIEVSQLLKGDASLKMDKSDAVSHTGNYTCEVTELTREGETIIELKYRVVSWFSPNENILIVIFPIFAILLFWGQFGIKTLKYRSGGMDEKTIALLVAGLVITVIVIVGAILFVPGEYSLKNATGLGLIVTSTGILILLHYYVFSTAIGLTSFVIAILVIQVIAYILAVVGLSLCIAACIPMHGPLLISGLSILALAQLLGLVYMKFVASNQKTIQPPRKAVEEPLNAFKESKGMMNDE
Sequence of Parathyroid hormone/parathyroid hormone-related peptide receptor (Homo sapiens) (Q03431 whole entry, looked up): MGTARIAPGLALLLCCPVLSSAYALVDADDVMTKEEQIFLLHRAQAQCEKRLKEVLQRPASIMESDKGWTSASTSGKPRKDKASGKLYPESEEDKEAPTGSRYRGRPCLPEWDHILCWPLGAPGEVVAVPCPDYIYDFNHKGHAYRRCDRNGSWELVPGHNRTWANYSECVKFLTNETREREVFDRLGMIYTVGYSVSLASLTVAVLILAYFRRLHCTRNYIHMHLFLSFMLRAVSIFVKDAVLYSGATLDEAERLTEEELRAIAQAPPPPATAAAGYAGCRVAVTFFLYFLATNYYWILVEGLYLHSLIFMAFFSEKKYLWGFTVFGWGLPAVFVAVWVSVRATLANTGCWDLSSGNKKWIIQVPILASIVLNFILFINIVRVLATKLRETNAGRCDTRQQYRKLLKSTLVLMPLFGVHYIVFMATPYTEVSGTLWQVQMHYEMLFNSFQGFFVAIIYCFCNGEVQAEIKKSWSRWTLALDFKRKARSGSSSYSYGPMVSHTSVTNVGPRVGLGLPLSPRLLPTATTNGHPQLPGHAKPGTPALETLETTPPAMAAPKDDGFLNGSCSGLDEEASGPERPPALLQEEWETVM

Consider `CC(=O)Oc1cc(C(F)(F)F)ccc1C(=O)O`, for which the Potency entry in experiment [1] is “inactive”.

Consider `O=C(OC1C[C@@H]2CC3C[C@H](C1)N2CC3=O)c1c[nH]c2ccccc12` (some centres undefined), for which the Potency result in [1] was “inactive”.

For `O=C(O)CN(CC(=O)O)CC1=CC2C(=CC1=O)Oc1cc(O)c(CN(CC(=O)O)CC(=O)O)cc1C21OC(=O)c2ccccc21` (centres undefined), the Potency entry in experiment [1] was “inactive”.

`Cn1c(=O)c2c(ncn2CCOC(=O)C(C)(C)Oc2ccc(Cl)cc2)n(C)c1=O`: in experiment [1], the Potency was 18.4 µM (active).

Take `CNC(=O)c1c(I)c(C(=O)NCC(=O)Nc2c(I)c(C(=O)O)c(I)c(C(=O)NCCO)c2I)c(I)c(N(C)C(C)=O)c1I`: in [1], the Potency result was “inactive”.

Take `CCCC1C(=O)N2C(N(C)C)=Nc3ccc(C)cc3N2C1=O` (centres undefined): the Potency entry in experiment [1] is “inactive”.

Take `Oc1ccc(/C=C/c2cc(O)cc(O)c2)cc1`: the Potency result in experiment [1] and in [12] was “inactive” throughout. In addition, the outcome in experiment [2], in experiment [3], in experiment [4], in experiment [5], in experiment [6] and in [7] was inactive. In addition, the molecule was classed as inactive in [10], in experiment [11], in experiment [13], in experiment [14] and in [15]. Also, the Potency was 15 µM (active) in [8] and 19.5 µM (active) in experiment [9].

On to `O=C(O)Cc1cc(I)c(Oc2ccc(O)c(I)c2)c(I)c1`, for which the Potency entry in experiment [1] was “inactive”.

Turning to `NC(=O)c1cc[n+](CC2=C(C(=O)O)N3C(=O)[C@@H](NC(=O)C(c4ccccc4)S(=O)(=O)[O-])[C@H]3SC2)cc1` (some centres undefined), the Potency result in [1] was “inactive”.

Consider `O[C@@H]([C@H](O)[C@H](O)CBr)[C@H](O)CBr`, for which, in experiment [1], the Potency entry was “inactive”.
